PostGolgi ctrl – growth inhibition of yeast control strain, primary screen, counter-screen for post-Golgi transport modulator project; efflux-deficient yeast background strain, growth absorbance A615, 16 h; inhibition, % at 10 µM; actives 5% (n = 98,000)
D1 allo mod – D1 CRE-luciferase signal change, two-sided – cell-based, HEK293 D1, dopamine EC30, D1 allosteric modulator project, primary screen; dopamine EC30 potentiation; actives deviate in either direction; B-score at 10 µM; actives 5.9% (n = 58,000); AID 641, 2007;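 active = luminescence count or its row- and column-corrected plate score outside the 99.7% band of the plate's sample wells, on either side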
hDAT+cocaine – changed hDAT dopamine uptake under cocaine IC80, either direction, primary screen, cocaine antagonist project, cell-based, LLC-PK1 hDAT, [14C]-dopamine uptake, MLSMR. Sodium-dependent dopamine transporter (Homo sapiens), Q01959. LLC-PK1 hDAT cells, [14C]-dopamine uptake with cocaine IC80; actives deviate in either direction. B-score at 10 µM. actives 1.3% (n = 110,000). AID 449768, 2010;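 active = Z score or B-score, a plate-position-corrected score, falls beyond the plate's 99.7% confidence bounds, in either direction; inactive = both scores lie inside the 99.7% bounds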;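 note: scored against the spread of the other compound wells on the same plate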
PLAP act – PLAP enzyme activators, biochemical, luminescence, HTS; purified PLAP enzyme, luminescent substrate read-out; hits give high values; activation fold at 20 µM; Alkaline phosphatase, placental type (Homo sapiens), P05187; actives 1.2% (n = 96,000); AID 696, 2007; in the data active = activation fold above about 2
Target sequence (P05187 whole entry, looked up): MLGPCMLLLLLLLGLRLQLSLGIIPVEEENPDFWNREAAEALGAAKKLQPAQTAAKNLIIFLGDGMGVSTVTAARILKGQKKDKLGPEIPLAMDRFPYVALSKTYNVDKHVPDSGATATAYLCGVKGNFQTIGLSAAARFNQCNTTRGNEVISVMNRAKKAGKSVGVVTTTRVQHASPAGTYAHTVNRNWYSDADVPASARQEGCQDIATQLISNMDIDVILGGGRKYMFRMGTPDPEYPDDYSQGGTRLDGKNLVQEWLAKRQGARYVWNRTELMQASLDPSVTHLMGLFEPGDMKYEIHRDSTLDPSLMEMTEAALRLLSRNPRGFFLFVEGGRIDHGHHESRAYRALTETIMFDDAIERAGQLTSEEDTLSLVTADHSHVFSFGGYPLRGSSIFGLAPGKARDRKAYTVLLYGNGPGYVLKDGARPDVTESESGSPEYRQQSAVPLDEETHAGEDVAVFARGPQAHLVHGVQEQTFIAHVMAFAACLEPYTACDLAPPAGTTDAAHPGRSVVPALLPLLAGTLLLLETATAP
PostGolgi yeast – phenotypic screen on post-Golgi transport, primary screen. post-Golgi transport phenotypic cell assay. inhibition, % at 10 µM. actives 0.9% (n = 98,000);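 note: yeast cells grown in 1536-well plates; yeast grown about 18 h at 30C before absorbance read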
Cav32 inh – Cav3.2 calcium influx blockers – cell-based, Fluo-4 calcium fluorescence, FDSS, MLSMR library, primary screen. Voltage-dependent T-type calcium channel subunit alpha-1H (Homo sapiens), O95180. B-score at 10 µM. AID 449739, 2010. Cav3.2-expressing cells; hits give low values. actives 4% (n = 100,000);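 active = single-dose well whose peak fluorescence ratio is a statistical outlier from its plate by either plate-standardised score or position-corrected B-score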
* = called active by the depositor. The list is not random: actives were taken first. Their share in the collection is about 12%. Cut-off read from the data, not from the text of the source, unless noted: active = inhibition above about 30%; inactive = the rest.

`O=C(Nc1nc2c(s1)CCCC2)c1ccc(Br)o1` gave PostGolgi ctrl 23, D1 allo mod -0.89, hDAT+cocaine 0.13, PLAP act 0.9, PostGolgi yeast 0 and Cav32 inh -1.6.
Screening CCOC(=O)n1cc(-c2cnc(CNC(=O)C(C)(c3ccccc3)c3ccccc3)o2)c2ccccc21 returned hDAT+cocaine -0.93 and Cav32 inh -0.42.
For COc1cccc(N2[C@@H](CC(C)=O)c3ccc(/C=C/C(C)=O)cc3S2(=O)=O)c1 the results were hDAT+cocaine -0.19 and Cav32 inh 1.1.
Screening CCOC(=O)c1nn(-c2ccc3c(c2)OCO3)cc1O returned PostGolgi ctrl 16, D1 allo mod 0.074, hDAT+cocaine -0.36, PostGolgi yeast 0 and Cav32 inh 0.99.
Screening Cc1nn(Cc2ccc(Cl)c(Cl)c2)c(C)c1NC(=O)c1cn(-c2ccccc2)nc1-c1ccccc1 returned PostGolgi ctrl 2, hDAT+cocaine 0.45, PLAP act 2.7*, PostGolgi yeast 6 and Cav32 inh -5.1*.
Screening O=C(c1ccccc1)c1cccc(NC(=O)c2ccco2)c1 returned PostGolgi ctrl 38*, D1 allo mod -0.48, hDAT+cocaine 0.88, PLAP act 0.6, PostGolgi yeast -4 and Cav32 inh -0.7.
For C/C(=N\Nc1ccc([N+](=O)[O-])cc1)c1cccc(N)c1 the results were PostGolgi ctrl 5, hDAT+cocaine 0.79, PLAP act 0.5, PostGolgi yeast 31* and Cav32 inh 0.35.
COC(=O)c1cc[n+](CC(=O)c2ccccc2)cc1 was read as PostGolgi ctrl 2, hDAT+cocaine 0.14, PLAP act 0.7, PostGolgi yeast 1 and Cav32 inh -0.86.
`O=C(COC(=O)Cn1cnc2ccccc21)NCCC1=CCCCC1` gave PostGolgi ctrl -6, D1 allo mod -0.29, hDAT+cocaine 1.1, PLAP act 0.9, PostGolgi yeast 1 and Cav32 inh -0.77.
Screening COc1ccc(OC)c(-c2cc(C(=O)N3CCc4ccccc4C3)no2)c1 returned PostGolgi ctrl 41*, D1 allo mod 0.021, hDAT+cocaine 2.9*, PLAP act 1.1, PostGolgi yeast -1 and Cav32 inh 0.73.
`Nc1c(S(=O)(=O)c2cccs2)c2nc3ccccc3nc2n1/N=C/c1cccc(O)c1` gave PostGolgi ctrl 10, D1 allo mod -0.038, hDAT+cocaine 0.43, PLAP act 1.4, PostGolgi yeast 6 and Cav32 inh -1.4.
`Cc1ccc(-c2nc3cc(NS(=O)(=O)c4ccc(C)cc4)ccc3o2)cc1` gave PostGolgi ctrl 59*, hDAT+cocaine 0.1, PLAP act 1.6, PostGolgi yeast 14 and Cav32 inh -2.7.
For CC(C)C(CO)NC(=O)CC(=O)NC(CO)C(C)C (stereo not drawn) the results were PostGolgi ctrl 1, D1 allo mod 0.75, hDAT+cocaine -0.68, PLAP act 1, PostGolgi yeast -4 and Cav32 inh 0.27.
Screening N#CC(c1ccc(Cl)cc1)c1ccc2c(C(F)(F)F)cc(C(F)(F)F)nc2n1 (stereo not drawn) returned PostGolgi ctrl 91*, hDAT+cocaine -3.7*, PLAP act 1.2, PostGolgi yeast 82* and Cav32 inh -2.5.
For Cc1sc2nc(C(C)C)nc(SCC(=O)N3CCN(C(=O)c4ccco4)CC3)c2c1C the results were PostGolgi ctrl 41*, D1 allo mod 0.38, hDAT+cocaine -1.8, PLAP act 1.4, PostGolgi yeast 2 and Cav32 inh 1.7.
Screening Cc1ccc2nc(SCC(=O)Nc3nnc(SCC(N)=O)s3)[nH]c2c1 returned PostGolgi ctrl 9, hDAT+cocaine 0.61, PLAP act 1.1, PostGolgi yeast -8 and Cav32 inh 1.
COc1ccc2nc(-c3ccccc3)[nH]c2c1 was read as PostGolgi ctrl -2, D1 allo mod -5.3*, hDAT+cocaine 1.8, PLAP act 1, PostGolgi yeast 0 and Cav32 inh 0.5.
CCn1ncc(Br)c1C(=O)Nc1ccc(C(=O)OC(C)C)cc1 was read as PostGolgi ctrl 5, hDAT+cocaine 0.0048, PLAP act 0.9, PostGolgi yeast -7 and Cav32 inh -2.2.
`O=C1c2ccccc2C(=O)c2c(NCc3cccnc3)cccc21` gave PostGolgi ctrl 34*, hDAT+cocaine 2.5, PLAP act 1, PostGolgi yeast -2 and Cav32 inh -0.63.
For CCc1cccc(NC(=O)Cn2cccc2)c1 the results were PostGolgi ctrl 10, D1 allo mod 0.94, hDAT+cocaine -0.023, PLAP act 1, PostGolgi yeast -3 and Cav32 inh 0.13.
Screening O=C(CSc1ccc(Cl)cc1)N1CCN(c2ccc(Cl)cc2[N+](=O)[O-])CC1 returned PostGolgi ctrl 72*, hDAT+cocaine 2.5, PLAP act 1, PostGolgi yeast 2 and Cav32 inh -3.8*.
COc1ccccc1N1CCN(C(CNS(=O)(=O)c2cc(F)ccc2F)c2cccnc2)CC1 (stereo not drawn) was read as D1 allo mod 0.48.
For O=C(CSc1ccccc1C(=O)O)NCc1ccco1 the results were PostGolgi ctrl 6, hDAT+cocaine -0.85, PLAP act 0.9, PostGolgi yeast 5 and Cav32 inh 0.75.
Screening CC(=O)Nc1ccc(-c2nc3c(C)cccc3[nH]2)cc1 returned PostGolgi ctrl 6, D1 allo mod -1.2, hDAT+cocaine -8.1*, PLAP act 0.9, PostGolgi yeast 6 and Cav32 inh 2.1.
CCCCNC(=O)C1CC(=O)N(c2ccc(OC)cc2)C1c1ccc(OC)cc1 (stereo not drawn) was read as PostGolgi ctrl 6, hDAT+cocaine -0.69, PLAP act 1.5, PostGolgi yeast 0 and Cav32 inh 0.13.
N=c1c2c(n(Cc3ccc(F)cc3)c3c1CCC3)CCC2 was read as PostGolgi ctrl -1, D1 allo mod 0.23, hDAT+cocaine -5.2*, PLAP act 0.8, PostGolgi yeast 13 and Cav32 inh -0.61.
For Cc1cc(C)n(-c2nnc(C)n2/N=C/c2cc(Br)ccc2OCc2ccccc2)n1 the results were PostGolgi ctrl 29, D1 allo mod -0.65, hDAT+cocaine 1.4, PLAP act 1.5, PostGolgi yeast 0 and Cav32 inh -6.9*.
`Cn1c(/C=N/n2cnnc2)nc2ccccc21` gave PostGolgi ctrl 10, D1 allo mod -0.058, hDAT+cocaine -0.76, PLAP act 0.9, PostGolgi yeast -7 and Cav32 inh 0.85.
`COC(=O)C1=C(C)N(CCCC(=O)O)C(=O)NC1c1ccccc1Cl` (stereo not drawn) gave hDAT+cocaine 0.2 and Cav32 inh 1.6.
O=C(Cc1ccc(Nc2nc3ccc(Br)cc3[nH]2)cc1)NCCc1cccs1 was read as PostGolgi ctrl -2, hDAT+cocaine -0.65, PLAP act 1.6, PostGolgi yeast -1 and Cav32 inh -3.2*.
For Fc1ccc(Cn2cnc3ccccc32)cc1 the results were PostGolgi ctrl 5, hDAT+cocaine -0.23, PLAP act 0.8, PostGolgi yeast 9 and Cav32 inh -0.42.
